Screens from PubChem BioAssay.
TDP1 cell CPT = DT40-hTDP1 cell growth loss with CPT; chicken DT40 Tdp1-/-;hTDP1 cells + 20 nM CPT, ATP luminescence, 48 h; Potency, µM (top dose mostly 46.2 µM), for inactives: at the highest dose activity change, negative = growth inhibition, usual class: inhibitors; actives 12% (n = 420,000); further: potency means the concentration at half of the fitted maximal effect; nearly all actives have a fitted effect of over 55% in size
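Chicken DT40 Tdp1-/- cells stably complemented with human TDP1 were seeded at 400 cells/well in medium containing 20 nM camptothecin, exposed to pin-transferred compounds, and grown at 37 °C for at least 48 hr. Viability was read as ATP luminescence.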
DT40 TDP1 no CPT = qHTS for Inhibitors of human tyrosyl-DNA phosphodiesterase 1 (TDP1): qHTS in cells in absence of CPT; DT40 Tdp1-/- hTDP1 cells, no CPT, ATP luminescence, 48 h; Potency, µM (highest dose often 46.2 µM), for the others: at the top dose activity change, negative = growth inhibition, usual class: inhibitors; actives 15% (n = 420,000); further: potency means the concentration at half of the fitted maximal effect; nearly all actives have a fitted effect of over 55% in size
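Seeded 400 DT40-hTDP1 cells/well (vehicle DMSO, no 20 nM CPT); pinned compounds; ≥48 hr at 37 °C; CellTiter-Glo luminescence as viability measure.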
HT1080 IDH1KD tx = toxicity to HT-1080 IDH1 knockdown cells (counter line); actives 2% (n = 360,000); Potency, µM (doses to about 46.1 µM), for the others: top-dose activity, negative = toxicity, hits mostly cytotoxic; HT-1080 IDH1 knockdown viability, ATP luminescence, 48 h;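 further: potency means the concentration at half of the fitted maximal effect; 0% = DMSO wells and -100% = cell-free medium wells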
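After a 2 h attachment period, IDH1KD HT-1080 cells took pin-transferred compound for 48 h at 37 °C; ATP-based luminescence after 10 min room-temperature reagent incubation reported viability.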
IL1B secr inh = inflammasome signaling inhibition, IL-1 beta readout; THP-1 LPS/ATP IL-1B secretion, AlphaLISA, 16 h; active compounds read low; activity change, % at 57.5 µM; actives 4.7% (n = 360,000); in the data active means activity change below about -50%; inconclusive means mostly about -30% to -49%
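Secreted IL-1B measured by AlphaLISA bead assay after 16 h compound exposure of THP-1 cells; compounds (final up to 57.5 uM) added 1 h before LPS (250 ng/mL) and ATP (1.25 mM) stimulation; lower signal means less secretion.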
HT1080-NT tox = kills 2HG-producing HT-1080-NT fibrosarcoma cells; HT-1080-NT fibrosarcoma viability, CellTiter-Glo ATP luminescence, 48 h; actives 1.6% (n = 360,000); Potency, µM (doses to about 46.1 µM), inactives show at the highest dose activity, negative = less viability, usual class: cytotoxic;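 further: NT is the 2HG producing partner of a matched IDH1 knockdown line; potency means the concentration at half of the fitted maximal effect; 0% = DMSO-treated cells and -100% = media-only wells without cells; nearly all actives have a fitted effect of over 55% in size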
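750 cells/well, RPMI + 5% FBS; 2 h settle, compound pin-transfer, 48 h at 37 degrees C. CellTiter-Glo 10 min RT, luminescence. Normalized to DMSO and media-only wells.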
Starred values were filed as active, the others as inactive; ? = inconclusive; . = no result shown; [ ] = dose if it differs, or a comment. In the library only some 19% were active in any assay of this set; here they are far more common. Unless noted, the call rests on the fitted dose curve; in most records, active means well fitted curve in the direction sought with a large enough effect; inconclusive means small, poorly fitted or top-dose-only effect, or another doubt; inactive means no such curve, though single readings can be large; an effect the other way counts as inactive or inconclusive. Unless noted, on the % scale 0 is the no-effect control and ±100 the full control effect.

SMILES	TDP1 cell CPT	DT40 TDP1 no CPT	HT1080 IDH1KD tx	IL1B secr inh	HT1080-NT tox
CCOC(=O)c1cc([N+](=O)[O-])cc([N+](=O)[O-])c1Sc1ncnc2nc[nH]c12	1.8µM*	2.6µM*	4.6µM*	-100*	4.6µM*
O=C(Nc1ccc(Cl)c(C(F)(F)F)c1)C1Cc2c(-c3ccc4c(c3)OCO4)ccnc2O1 (configuration not stated)	23µM*	?	21µM*	-3	?
CCn1ccnc1CN1CCCCC1C(=O)Nc1ccc(Oc2cccnc2)cc1 (configuration not stated)	?	?	?	-12	?
Cc1ccc(NS(=O)(=O)c2ccc(OCC(=O)NCc3ccncc3)cc2)cc1	-3%	-9%	1%	18	4%
CCOC(=O)c1c(S(=O)(=O)N(C)Cc2ccccc2)c(C)n(C)c1C	?	?	0%	0	5%
COC(=O)c1ccc(CNc2ccc(C(C)=O)cc2)cc1	?	15µM*	-7%	0	0%
NC(c1ccccc1)c1csc(NC(=O)Nc2ccc(OC(F)(F)F)cc2)n1 (configuration not stated)	23µM*	-107%	18µM*	-24	?
CCOC(=O)c1scc(-c2ccccc2)c1S(=O)(=O)Nc1ccccc1OC	18µM*	21µM*	.	.	.
Cc1ccc2c(C)c(C(=O)N(C)Cc3nccn3C)oc2c1C	?	?	-1%	-3	22%
CCOc1ccc2nc(N(CCCN(C)C)C(=O)c3ccc(S(=O)(=O)N4CCCC4)cc3)sc2c1	?	-29%	-11%	0	-17%
CC1CC(C)CN(C(=O)c2ccc3c(c2)N(Cc2ccccc2)CCS3)C1 (configuration not stated)	?	?	-11%	?	10%
O=C(NCc1nc(-c2ccc(C(F)(F)F)cc2)no1)Nc1ccc(OC(F)(F)F)cc1	?	8.2µM*	?	-90*	26µM*
COc1c(C)cc(C(O)c2ncc(-c3cccc4ccccc34)[nH]2)cc1C (configuration not stated)	21µM*	18µM*	?	59	?
CC(=O)Nc1ccc(S(=O)(=O)N2CCN=C2SCc2ccc([N+](=O)[O-])cc2)cc1	12µM*	7.3µM*	?	-28	?
O=C(N/N=C/c1cn(-c2ccccc2)nc1-c1cccnc1)c1cccnc1	-29%	-22%	11%	?	3%
Cc1cccc(-c2nc3ccccc3c(=O)n2NC(=S)N(C)C)c1	9.2µM*	8.2µM*	0%	-2	0%
COc1ccc(/C=C2\Sc3ccc(C(=O)N4CCN(Cc5ccccc5)CC4)cc3N(C)C2=O)cc1OC	5.2µM*	3.3µM*	-24%	0	?
COc1cc(NC(=O)CCc2c(C)nc3c(c(C)nn3-c3ccccc3)c2C)cc(OC)c1OC	15µM*	12µM*	.	.	.
COc1cc(CN2C[C@@H](CO)O[C@@H](n3cnc4c(NCc5ccc(F)cc5)ncnc43)C2)cc(OC)c1OC	16µM*	?	2%	-69*	7%
Brc1ccc(OCc2ccccc2)c(CNCc2ccncc2)c1	16µM*	?	?	-59*	?
CC1CCC2(CC1)NC(=O)N(CC(=O)Nc1cccnc1Cl)C2=O (configuration not stated)	7%	14%	-1%	-21	6%
COc1cc(OC)cc(C(=O)NCC(=O)Nc2ccc(-c3ccccc3)cc2)c1	16µM*	18µM*	5.8µM*	39	2.9µM*
CC(OC(=O)c1cc(-c2cccnc2)nc2ccccc12)C(=O)Nc1ccc2ccccc2c1 (configuration not stated)	?	18µM*	12%	-8	1%
O=C(NCCc1ccc(Cl)cc1)c1cccs1	-4%	-14%	-3%	-26	-9%
CC(C)Cc1nn2cc(-c3cccc(Br)c3)nc2s1	?	-28%	.	.	.
SMILES	TDP1 cell CPT	DT40 TDP1 no CPT	HT1080 IDH1KD tx	IL1B secr inh	HT1080-NT tox
COc1ccc(C)cc1NC(=O)c1cc(S(=O)(=O)N2CCC(C)CC2)ccc1F	16µM*	21µM*	.	.	.
Cc1ccc(-c2c(C(=O)N/N=C/c3c[nH]c4ccccc34)nnn2-c2nonc2N)cc1	?	16µM*	-7%	-25	4%
O=C(c1cnn2cccnc12)N1CCOc2ccc(C(O)C(c3ccccc3)c3ccccc3)cc2C1 (configuration not stated)	-1%[9.04 µM]	?	.	.	.
O=C(NC(=S)Nc1ccccc1)c1cc(-c2ccccc2)nc2ccccc12	29µM*	?	-11%	24	-6%
Cc1ccc2nc(/C(C#N)=C\c3ccc(N4CCOCC4)o3)[nH]c2c1	13µM*	21µM*	0%	-12	-2%
CCOc1ccc2oc(C(=O)Nc3ccc4c(c3)OCO4)c(C)c2c1	-4%	?	-14%	-50*	-5%
Cc1ccc(-c2nnn(CC(=O)N(CC(=O)NC3CCCC3)c3ccc(F)c(Cl)c3)n2)o1	?	?	16µM*	33	?
C/C(=N\NC1=NCCN1)c1ccc(N)c([N+](=O)[O-])c1	-27%	?	-12%	-16	4%
CCOc1ccc(NS(=O)(=O)c2ccc3[nH]cc(C(=O)NCc4ccccc4)c(=O)c3c2)cc1	-27%	?	.	.	.
Cc1ccc(CNC(=O)c2cc(S(=O)(=O)N3CCCC3)cn2C)cc1	-20%	-6%	1%	2	8%
CCOc1ccc(CN(C)C(=O)[C@H](Cc2ccccc2)NC(=O)OCc2ccccc2)cc1OC	?	21µM*	-21%	-77*	-1%
CCOC(=O)C1CCCN(C(=O)c2cc3cc(F)ccc3[nH]2)C1 (configuration not stated)	?	?	3%	29	-4%
Cc1cc(C)n(CC(C)NCc2cn[nH]c2-c2cccc3ccccc23)n1 (configuration not stated)	?	18µM*	-9%	-10	1%
CCN(C(=O)c1cccc(NC(=O)c2ccccc2)c1)C1CCCCC1	15µM*	?	-1%	-29	0%
Cc1ccc2c(c1)CCCN2CC(=O)Nc1cc(S(=O)(=O)N2CCCC2)ccc1Cl	21µM*	15µM*	-9%	12	-1%
CCNC(=O)C1(C)CCN(C(=O)c2ccc(OC)cc2OC)C1 (configuration not stated)	6%	-4%	16%	-5	21%
